Records with an inconclusive call do not appear. Calls of active or inactive are those of the source. Calls come from the whole dose curve; as a rule, active = well fitted cell-killing curve with a large enough effect; inconclusive = small, poorly fitted or top-dose-only effect, or effect the other way; inactive = flat fitted curve, though single readings scatter.
Key:
Assay in all cases: Primary qHTS to identify gynecologic anti-cancer compounds using libraries of approved drugs and bioactive compounds (AID 1345084); note: nearly all actives have a fitted effect of over 55% in size
Hek293T = settings: Gynecologic cancer cell panel viability, ATPlite luminescence, 48 h, control line for the selectivity index; series mostly up to 57.5 µM
Summary of the method: (§1)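 ATP-based viability (ATPlite), 1,000 cells/well, 16 h pre-incubation, 48 h compound at 37 C, 5% CO2, 15 min RT before read.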

JEG-3 = settings: Gynecologic cancer cell panel viability, ATPlite luminescence, 48 h; series mostly up to 57.5 µM
Summary of the method: as §1

OV90 = settings: Gynecologic cancer cell panel viability, ATPlite luminescence, 48 h; series mostly up to 57.5 µM
Summary of the method: as §1

PA-1 = settings: Gynecologic cancer cell panel viability, ATPlite luminescence, 48 h; series mostly up to 57.5 µM
Summary of the method: as §1

SKOV3 = settings: Gynecologic cancer cell panel viability, ATPlite luminescence, 48 h; series mostly up to 57.5 µM
Summary of the method: as §1

Tov-21-G = settings: Gynecologic cancer cell panel viability, ATPlite luminescence, 48 h; series mostly up to 57.5 µM
Summary of the method: as §1

Tov112D = settings: Gynecologic cancer cell panel viability, ATPlite luminescence, 48 h; series mostly up to 57.5 µM
Summary of the method: as §1
% is set by controls: 0 for no effect and ±100 for the full control effect.

COc1cc(C2Oc3c(OC)cc(CCCO[C@@H]4O[C@H](CO)[C@@H](O)[C@H](O)[C@H]4O)cc3C2CO)ccc1O (stereo partly specified)
inactive: Potency (Hek293T) | Potency (JEG-3) | Potency (OV90) | Potency (PA-1) | Potency (SKOV3) | Potency (Tov-21-G) | Potency (Tov112D)

CC(=C/C(=O)O)/C=C/[C@]1(O)[C@@]2(C)CO[C@]1(C)C[C@H](O[C@@H]1O[C@H](CO)[C@@H](O)[C@H](O)[C@H]1O)C2
inactive: Potency (Hek293T) | Potency (JEG-3) | Potency (OV90) | Potency (PA-1) | Potency (SKOV3) | Potency (Tov-21-G) | Potency (Tov112D)

COC1=CC(=O)O[C@@H](CCc2ccccc2)[C@@H]1O
inactive: Potency (Hek293T) | Potency (JEG-3) | Potency (OV90) | Potency (PA-1) | Potency (SKOV3) | Potency (Tov-21-G) | Potency (Tov112D)

COC1C=C([C@@H]2CC=C3[C@@]4(C)C(CC[C@]32C)[C@@]2(C)C=CC(=O)C(C)(C)C2C[C@H]4OC(C)=O)C(=O)O1 (stereo partly specified)
inactive: Potency (Hek293T) | Potency (JEG-3) | Potency (OV90) | Potency (PA-1) | Potency (SKOV3) | Potency (Tov-21-G) | Potency (Tov112D)

COCCCNCC1COc2ccccc2O1 (stereo unspecified)
inactive: Potency (Hek293T) | Potency (JEG-3) | Potency (OV90) | Potency (PA-1) | Potency (SKOV3) | Potency (Tov-21-G) | Potency (Tov112D)

COC(=O)[C@@]1(C)CC[C@]2(C(=O)O[C@@H]3O[C@H](CO)[C@@H](O)[C@H](O)[C@H]3O)CC[C@]3(C)C(=CCC4[C@@]5(C)CC[C@H](O[C@@H]6O[C@H](C(=O)O)[C@@H](O)[C@H](O)[C@H]6O)C(C)(C)C5CC[C@]43C)[C@@H]2C1 (stereo partly specified)
inactive: activity change, negative = cytotoxicity (Hek293T) -3.38% [at 11.6 µM] | activity change, negative = cytotoxicity (JEG-3) -1.5% [at 11.6 µM] | activity change, negative = cytotoxicity (OV90) -2.61% [at 11.6 µM] | activity change, negative = cytotoxicity (PA-1) -17.6% [at 11.6 µM] | activity change, negative = cytotoxicity (SKOV3) -12.6% [at 11.6 µM] | activity change, negative = cytotoxicity (Tov-21-G) 1.4% [at 11.6 µM] | activity change, negative = cytotoxicity (Tov112D) -8.48% [at 11.6 µM]

CC(C)=CCc1ccc(Oc2c(O)cc(C)cc2CO)c(C(=O)O)c1O
inactive: Potency (Hek293T) | Potency (JEG-3) | Potency (OV90) | Potency (PA-1) | Potency (SKOV3) | Potency (Tov-21-G) | Potency (Tov112D)

CC1(C)CC[C@]2(C(=O)O)CC[C@]3(C)C(=CCC4[C@@]5(C)CC[C@H](O[C@@H]6O[C@H](C(=O)O)[C@@H](O)[C@H](O)[C@H]6O)C(C)(CO)C5CC[C@]43C)C2C1 (stereo partly specified)
inactive: Potency (Hek293T) | Potency (JEG-3) | Potency (OV90) | Potency (PA-1) | Potency (SKOV3) | Potency (Tov-21-G) | Potency (Tov112D)

COc1cc(/C=C/C(=O)OC2CC3CCC2(C)C3(C)C)ccc1O (stereo unspecified)
inactive: Potency (Hek293T) | Potency (JEG-3) | Potency (OV90) | Potency (PA-1) | Potency (SKOV3) | Potency (Tov-21-G) | Potency (Tov112D)

C=C1CC[C@H]2[C@@H](/C=C(\C)C(=O)[C@@]3(OC(C)=O)C[C@H](C)[C@H](OC(C)=O)[C@@H]3[C@H]1OC(C)=O)C2(C)C
inactive: Potency (Hek293T) | Potency (JEG-3) | Potency (OV90) | Potency (PA-1) | Potency (SKOV3) | Potency (Tov-21-G) | Potency (Tov112D)

CC1=C(CC(=O)O)c2cc(F)ccc2C1=Cc1ccc(S(C)(=O)=O)cc1
inactive: Potency (Hek293T) | Potency (JEG-3) | Potency (OV90) | Potency (PA-1) | Potency (SKOV3) | Potency (Tov-21-G) | Potency (Tov112D)

CC1=CC(=O)CC(C)(CO[C@@H]2O[C@H](CO)[C@@H](O)[C@H](O)[C@H]2O)C1(O)/C=C/C(C)=C/C(=O)O (stereo partly specified)
inactive: Potency (Hek293T) | Potency (JEG-3) | Potency (OV90) | Potency (PA-1) | Potency (SKOV3) | Potency (Tov-21-G) | Potency (Tov112D)

CC1=CC(=O)C2C(C)(C)CC(O)CC2(C)C1CO (stereo unspecified)
inactive: Potency (Hek293T) | Potency (JEG-3) | Potency (OV90) | Potency (PA-1) | Potency (SKOV3) | Potency (Tov-21-G) | Potency (Tov112D)

COc1cc(CCc2ccccc2)c(C(=O)O)c2c1CC(C(C)(C)O)O2 (stereo unspecified)
inactive: Potency (Hek293T) | Potency (JEG-3) | Potency (OV90) | Potency (PA-1) | Potency (SKOV3) | Potency (Tov-21-G) | Potency (Tov112D)

COc1cc(C2c3cc(O)c(OC)cc3CC(CO)C2CO)ccc1O (stereo unspecified)
inactive: Potency (Hek293T) | Potency (JEG-3) | Potency (OV90) | Potency (PA-1) | Potency (SKOV3) | Potency (Tov-21-G) | Potency (Tov112D)

O=C1C[C@@H](c2ccc(O)cc2)Oc2cc(O)ccc21
inactive: Potency (Hek293T) | Potency (JEG-3) | Potency (OV90) | Potency (PA-1) | Potency (SKOV3) | Potency (Tov-21-G) | Potency (Tov112D)

O=C(/C=C/c1ccc(O)cc1)OC[C@H]1O[C@@H](OC(=O)/C=C/c2ccccc2)[C@H](O)[C@@H](O)[C@@H]1O
inactive: Potency (Hek293T) | Potency (JEG-3) | Potency (OV90) | Potency (PA-1) | Potency (SKOV3) | Potency (Tov-21-G) | Potency (Tov112D)

COC(=O)C1(Cc2ccc(O)cc2)OC(=O)C(OC)=C1c1ccc(O)cc1 (stereo unspecified)
inactive: Potency (Hek293T) | Potency (JEG-3) | Potency (OV90) | Potency (PA-1) | Potency (SKOV3) | Potency (Tov-21-G) | Potency (Tov112D)

— PubChem BioAssay (NCATS)
